Laboratory results reported in ChEMBL document CHEMBL3988442, “University of Dundee, Small-Polar-MMV Screening Library” (2021).
Among all 53,000 compounds or so, about 900 (1.7%) showed an effect of 50% or more. The sample as a whole holds a higher share of strong results than the screen did.

System: Mycobacterium tuberculosis
Assay: Cornell - Phenotypic assay to identify agents that inhibit growth of Mycobacterium tuberculosis
Assay type: functional
Design: scale not given: direction of the effect not stated beside the values
Settings: 10 mM as filed; unlikely as a test dose

| SMILES | Percent Effect [%] |
| --- | --- |
| CCc1ccc(-n2c(=O)[nH]c3nc(N4CCSCC4)ncc3c2=O)cc1 | -3.279 |
| CCCN(CC(=O)NC)C(=O)c1ccc(-c2nc(C)cs2)cc1 | 8.736 |
| CN(C)S(=O)(=O)N1CC(c2nc(-c3ccsc3)no2)C1 | 18.06 |
| COc1ccc(C(=O)N2CCOc3ccncc32)cc1 | 9.514 |
| CN(C(=O)c1ccon1)[C@@H]1CCC[C@@H](Oc2ccccc2)[C@@H]1O | -13.46 |
| CCn1cc2c(n1)C(COC)CN(Cc1ccoc1)C2 (stereo not drawn) | -14.11 |
| CCOCCC(=O)Nc1cccc(Oc2ccccn2)c1 | -2.089 |
| CC(C)Oc1ncnc2c1CCN(Cc1ccco1)CC2.O=C(O)C(F)(F)F | 21.95 |
| COc1cccc2cc(CNCc3ccc(N4CCCC4)nc3)oc12 | -14.56 |
| CNc1cc(CCNC(=O)C2CCCC2)nc(-c2ccccn2)n1 | 52.1 |
| Cn1ccc(-c2cc(C(=O)N3CCC(C(N)=O)CC3)c3ccccn23)n1 | 11.2 |
| COc1cccc(CNCC2CN(C)CCO2)c1 (stereo not drawn) | 10.27 |
| COC(=O)Cc1cccc(NC(=O)Cc2ccon2)c1 | 10.84 |
| CNc1snc(C)c1C(=O)N1CCCC(n2cc(C)cn2)C1 (stereo not drawn) | -17.18 |
| COc1ncccc1CN1Cc2nccn2CC(CN2CCCC2)C1 (stereo not drawn) | 6.883 |
| CC(C)(C)S(=O)(=O)c1ccc(N2CCC(n3cncn3)CC2)cn1 | -14.59 |
| CNC(=O)c1ccc(C2CN(C(=O)c3scnc3C)CCO2)nc1 (stereo not drawn) | -17.28 |
| c1ccc2oc(CN3CCCCC3Cn3cncn3)nc2c1 (stereo not drawn) | 10.3 |
| CS(=O)(=O)c1cnc(N2CCCC2)nc1C1CCN(C(=O)C2CC2)CC1 | 60.16 |
| Cc1ccc(-c2noc(C3CCN3C(=O)c3cc[nH]n3)n2)s1 (stereo not drawn) | 52.32 |
| Cc1ccc(NC(=O)N2CCN(Cc3ccccn3)CC2)cc1Cl | -19.48 |

| SMILES | Percent Effect [%] |
| --- | --- |
| NC(=O)C1=NC2=NS(=O)(=O)c3ccccc3N2N1Cc1ccccc1Cl | 106.2 |
| CC(C)c1nc(CSc2nnc(C3CC3)n2CC(N)=O)no1 | 15.19 |
| Cc1ccc(Oc2c(F)cccc2OC[C@@H](N)CC(C)C)cc1 | 106.4 |
| O=C(CNc1ccccc1Cl)Nc1cc(-n2cnnn2)ccc1F | 22.69 |
| CCn1cc2c(n1)CN(Cc1sccc1C)CC2COCC1CC1.O=C(O)C(F)(F)F (stereo not drawn) | 57.43 |
| Nc1cccnc1N1CCN(c2ccccc2)CC1 | 11.1 |
| O=C1NCC2(CCCN(c3ncnc4c3CCC4)CC2)O1 (stereo not drawn) | 11.26 |
| O=C(CN(Cc1ccccc1)CC1CCOCC1)NC(=O)NC1CC1 | 16.06 |
| O=C(c1cc(C2CC2)on1)N1C[C@H]2CC[C@](O)(c3ccccc3F)[C@H]2C1 | 7.092 |
| COc1ccc(NC(=O)C2CC(=O)n3cnnc3S2)cc1 (stereo not drawn) | 106.3 |
| CC(Oc1cc(Cl)cc(Cl)c1)C(=O)NCCOCC(N)=O (stereo not drawn) | -19.42 |
| Fc1ccc(C2(CNC3=NCCN3)CCCC2)cc1.I | 20.05 |
| O=C(NCCn1ccnc1)N1CCN(Cc2cccs2)CC1 | -4.677 |
| O=C(NCCC1=CCCCC1)c1cc(-c2ccc(O)cc2)n[nH]1 | 22.09 |
| COc1cccc(C(=O)N2C[C@@H](c3ccccc3)[C@@H]3NCCCC[C@@H]32)c1 | 4.696 |
| CCN(CC1CCCO1)C(=O)Nc1ccc(F)cc1OC (stereo not drawn) | 2.654 |
| CC(C)c1nnc(NC(=O)N(C)Cc2ccncc2)s1 | -15.27 |
| Cc1cc(C)nc(N2CCC(Cn3cc(C(=O)N(C)C)cn3)CC2)n1 | 9.732 |
| O=C(NCc1cccnc1)c1nc2c(s1)CCCN2C(=O)C1CC1.O=C(O)C(F)(F)F | 6.625 |
| CC1CCN(Cc2ccccc2CNC(=O)C2CNC(=O)N2)CC1 (stereo not drawn) | -0.9762 |
| O=C(Cc1ccccc1)NCc1ncc(-c2ccccc2C(=O)O)cn1 | 23.42 |

| SMILES | Percent Effect [%] |
| --- | --- |
| N[C@H]1CC[C@@H](n2cc(C(=O)N[C@H]3CCCc4ccccc43)nn2)CC1 | 52.81 |
| COc1cccc(-c2nc(C)c(C(=O)N[C@H](CO)CCSC)s2)c1 | 3.237 |
| COCc1cc(CNCc2c(C)n(CC(N)=O)c3ccccc23)n[nH]1 | 35.48 |
| Cc1cc(CNC(=O)N2CCOC(c3ccccc3Cl)C2)no1 (stereo not drawn) | -0.6476 |
| Cl.O=C1NC2(CCNCC2)CC1c1ccccc1 (stereo not drawn) | 100.2 |
| CNS(=O)(=O)CC(=O)N1CCCc2cc(Br)ccc21 | -18.99 |
| COc1cccc(NC(=O)C(C)Cn2cc(Cl)cn2)c1 (stereo not drawn) | 52.64 |
| CCn1nc(C)c2nc(C)nc(NC3CCCC3)c21 | 42.26 |
| Cc1cc(C)n(C2=NC(NCCC(C)C)c3c(sc4c3CCCC4)N2)n1 (stereo not drawn) | 1.366 |
| CC[C@H](C)Nc1nccc(-c2cnc3sccn3c2=O)n1 | -1.989 |
| COc1ccc(OC)c([C@@H]2N[C@H](c3nccs3)Cc3ccsc32)c1 | 46.52 |
| O=C(O)c1ccccc1-c1ccc(CN2CC(c3ccncn3)C2)o1 | 60.18 |
| NC1(CN2CCCCC2)CCCCC1 | -23.07 |
| CC(C)=CCN1C[C@@H]2CN(C(=O)c3cnccc3C)C[C@]2(C(=O)O)C1 | 13.3 |
| Cc1cccc2c1C(=O)NC1(CCOCC1)N2 | 17.55 |
| Cc1cc(C)nc(C2CCCN2C(=O)c2cnccn2)n1 (stereo not drawn) | -1.129 |
| O=C(CCC(=O)N1CCC(Oc2ncccc2Br)CC1)c1ccccc1 | 95.35 |
| Cl.N[C@@H](Cc1ccccc1)c1nnc(S(=O)(=O)Cc2ccc(Cl)cc2)o1 | -9.825 |
| O=C(CCc1ccco1)Nc1cc(C(F)(F)F)c[nH]c1=O | 7.769 |
| CCOCc1cnc2n1CCN(C(=O)c1cccc3c1OCCO3)C2C (stereo not drawn) | -10.91 |
| CN1CCCC(c2cncc(-c3cccc(C(F)(F)F)c3)n2)C1 (stereo not drawn) | 51.88 |
